Reference: PubChem BioAssay (NCATS)
Results filed as inconclusive are left out. Activity calls are given as the source filed them. Calls come from the whole dose curve; as a rule, active = well fitted inhibition curve with a large enough effect; inconclusive = small, poorly fitted or top-dose-only effect; inactive = flat fitted curve, though single readings scatter.

Each compound was assayed on KB-3-1 (assay: Cytotoxic Profiling of Annotated Libraries Using Quantitative High-Throughput Screening (AID 1296008; note: nearly all actives have a fitted effect of over 60% in size)). Conditions: Five cell lines viability, CellTiter-Glo ATP luminescence, 48-72 h; max response: stronger effect = lower value.
In short: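 Cells exposed to compounds for 48 or 72 hr at 37 degrees Celsius. Viability read as ATP-coupled luminescence with CellTiter-Glo after 10 min at room temperature.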
% is set by controls: 0 for no effect and ±100 for the full control effect.

Compound | max response
CCON=O | -2.91% (inactive)
ClC=C(Cl)Cl | -14.2% (inactive)
O=c1[nH]c(=O)n(Cl)c(=O)n1Cl | 7.09% (inactive)
O=c1[nH]cc(N(CCCl)CCCl)c(=O)[nH]1 | -15% (inactive)
O=c1ccc2cc(O[C@@H]3O[C@H](CO)[C@@H](O)[C@H](O)[C@H]3O)c(O)cc2o1 | -2.51% (inactive)
CC(=O)[C@H]1CC[C@H]2[C@@H]3CC[C@@H]4C[C@H](O)CC[C@]4(C)[C@H]3CC[C@]12C | 4.77% (inactive)
CCOP(=O)(OCC)O/C(=C/Cl)c1ccc(Cl)cc1Cl | 11.5% (inactive)
C[C@@H]1[C@@H]2Cc3ccc(O)cc3[C@@]1(C)CCN2CC1CC1 | -3.25% (inactive)
CCC1C(C)=NN=C(c2ccc(OC)c(OC)c2)c2cc(OC)c(OC)cc21 (stereo not given) | 11.4% (inactive)
Clc1ccc(C(Cn2ccnc2)OCc2csc3c(Cl)cccc23)c(Cl)c1 (stereo not given) | -3.27% (inactive)
CN1[C@@H]2CC[C@H]1CC(OC1c3ccccc3CCc3ccccc31)C2 (stereo not given in full) | 1.95% (inactive)
O=C(CCl)c1ccc(Oc2ccc(C(=O)CCl)cc2)cc1 | 0.148% (inactive)
C[C@H]1CCC[C@H](O)CCCCCc2cc(O)cc(O)c2C(=O)O1 | 2.03% (inactive)
Clc1ccc(C2(Cn3cncn3)OCCO2)c(Cl)c1 | 4.69% (inactive)
C[C@]12CC[C@H](OS(=O)(=O)O)CC1=CC[C@@H]1[C@@H]2CC[C@]2(C)C(=O)CC[C@@H]12 | 5.94% (inactive)
[2H]C([2H])([2H])[C@H](N)Cc1ccccc1 | 2.04% (inactive)
C[C@@H](Cc1ccccc1)NCCC(c1ccccc1)c1ccccc1 | -4.5% (inactive)
C=CCN(C1=NCCN1)c1c(Cl)cccc1Cl | 1.74% (inactive)
CC(=O)O[C@H]1CC[C@@]2(C)C(=CC[C@@H]3[C@@H]2CC[C@]2(C)C(=O)CC[C@@H]32)C1 | -3.08% (inactive)
CC1(C)S[C@@H]2[C@H](N)C(=O)N2[C@H]1C(=O)O | -11.7% (inactive)
